Many of the other results were omitted from the sample, so hits are more common in it than they were.
Pf apPOL inh: Pf-apPOL inhibitors, biochemical, fluorescence. Recombinant Pf-apPOL, molecular beacon fluorescence, 1.5 h. inhibition, % at 10 µM. actives 0.25% (n = 210,000). AID 1794808, 2022
mHTT-CaM PPI inh: mutant huntingtin-calmodulin interaction inhibitors – biochemical, AlphaScreen, primary screen; P42858; actives 3.6% (n = 190,000); inhibition, % at 15 µM; AID 1671202, 2021; AlphaScreen His-mHTT/GST-CaM binding, luminescence;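 note: 0% = both proteins with DMSO and 100% = one protein alone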
Starred values were filed as active, the others as inactive; / = no result shown. Cut-off read from the data, not from the text of the source: active = inhibition above about 50%; inactive = the rest.

SMILES	Pf apPOL inh	mHTT-CaM PPI inh
COc1ccc(C2=CC(c3cc(OC)c(OC)c(OC)c3)n3ncnc3N2)cc1 (stereo not drawn)	-2	11
Cc1oc(C(=O)O)cc1COc1cccc2cccnc12	0	74*
O=C(CSCc1ccccc1)Nc1cccc(-c2cn3cccnc3n2)c1	-6	52*
CCC(C(=O)Nc1cc(C)ccc1C)c1ccccc1 (stereo not drawn)	-6	-17
O=C(Nc1cc(Cl)ccc1O)c1cc2n(n1)C(C(F)(F)F)CC(c1ccc(Cl)cc1)N2 (stereo not drawn)	-3	89*
Cc1nc(C(=O)NCc2ccc(N3CCCC3)cc2)c(C)n1C1CCN(C)CC1	1	55*
Cc1cccc(NC(=O)N2CCC3(CC2)NC(=O)c2ccccc2N3C)c1	0	-10
COc1ccc(OC)c(NC(=O)c2c(NC(=O)CN3CCOCC3)sc3c2CCC3)c1	-2	7
COc1cc(CNc2ccc3cn[nH]c3c2)ccc1O	0	37
COc1ccc(C=CC(=O)c2cc(C)ccc2O)c(OC)c1	-5	67*
CCOc1ccccc1NC(=O)N1CCCC1c1nc(-c2ccc(OC)cc2)no1 (stereo not drawn)	-4	-9
CCC(C)(C)c1ccc(OCC(O)CN2CCOCC2)c(C(C)(C)CC)c1 (stereo not drawn)	5	94*
Brc1cccc(CN2CCc3nc(N4CCCC4)ncc3C2)c1	7	100*
COc1cc(Nc2nc(-c3cc(C)ccc3C)cs2)c(OC)cc1Cl	-1	74*
COc1ccc(C(=O)N2CCC(Cc3nc4cccnc4n3C(C)C)C2)cc1OC (stereo not drawn)	-3	2
CN(C)c1cccc(C(=O)N2CCC(CCOc3ccc(F)cc3)CC2)c1	-2	93*
COc1ccc(CC(=O)N2CCN(c3cccc(Cl)c3)CC2)cc1	-5	-10
Cc1ccccc1OCC(=O)N1N=C(c2ccc(Br)cc2)CC1(O)C(F)(F)F (stereo not drawn)	1	93*
O=C1c2cccc([N+](=O)[O-])c2C(=O)N1CN1CCOCC1	0	0
Cc1cc(C(=O)Nc2nnc(-c3csc(C)n3)o2)c(C)o1	9	78*
CCOc1cc(C2Nc3cc(C)c(C)cc3NC3=C2C(=O)CC(C)(C)C3)cc(Cl)c1O (stereo not drawn)	-6	53*
O=C(CN1CCC2(CC1)N=C(c1ccccc1)C(=O)N2)Nc1ccc(F)c(F)c1	-5	1
CCOC(=O)c1cccc(NC(=O)N2CCc3c(nc(-c4ccc(OC)cc4)[nH]c3=O)C2)c1	2	-4
CCOC(=O)C1=C(N)Oc2c(oc(CO)cc2=O)C1c1ccc2c(c1)OCO2 (stereo not drawn)	-14	6
CCN(CC)C(=O)c1c[nH]c2ccc(S(=O)(=O)N(C)c3ccc(Cl)cc3)cc2c1=O	-16	31
SMILES	Pf apPOL inh	mHTT-CaM PPI inh
COc1cc(OC)c2ccc(=O)oc2c1C(CCN1CCCC(C)C1)c1ccc(N(C)C)cc1 (stereo not drawn)	-1	54*
CS(=O)(=O)N(CC(=O)Nc1ccccc1C(=O)NC1CCCCC1)c1cccc([N+](=O)[O-])c1	-2	24
Cc1nc(CC(=O)NC2CCc3[nH]c4ccc(Cl)cc4c3C2)c(C)s1 (stereo not drawn)	-1	99*
CC1CCCCN1CC(=O)N1N=C(c2ccc(F)cc2)CC1c1cccn1C (stereo not drawn)	-2	60*
N#Cc1ccc(N=Cc2cc(I)cc(I)c2O)cc1	0	53*
CCc1cc(-c2n[nH]c(C)c2-c2nc3ccccc3s2)c(O)cc1OC	-1	98*
CC1=C(C(N)=O)C(c2ccco2)C(C#N)=C(SCC(=O)Nc2cccc(Cl)c2C)N1 (stereo not drawn)	0	27
COc1ccccc1NC(=O)CN1C(=O)NC2(CCCCC2)C1=O	-2	0
CCOc1ccc(NC(=O)C2CN(S(=O)(=O)c3cccnc3)CC23CCCCC3)cc1 (stereo not drawn)	-1	52*
C=CCOc1c(Cl)cc(C=O)cc1Cl	-10	-2
COc1ccc(-c2csc(Nc3cccc(C(=O)O)c3)n2)cc1	1	19
COCCn1cc2c3c(cccc31)CN(C(=O)c1cc(F)ccc1F)CC2	-3	26
CCN1CCN(c2ncc3c(n2)CCN(Cc2cc(Br)cs2)C3)CC1	-1	34
O=C(Nc1ccc(F)cc1)C1CCCN(c2ncc(-c3ccccc3)cn2)C1 (stereo not drawn)	0	-5
Cc1ccccc1NS(=O)(=O)c1cccc2cccnc12	-8	-2
O=C(Nc1ccc(Cl)c2ncsc12)c1ccc([N+](=O)[O-])cc1	-5	-6
CC(CCc1ccc(O)cc1)Nc1ccc2[nH]ncc2c1 (stereo not drawn)	1	40
O=C1Nc2ccc(Br)cc2/C1=C/c1ccccc1F	-1	31
O=C(Nc1nnc(SCc2cn3ccccc3n2)s1)c1cc(-c2ccco2)on1	12	-6
Cc1ccc(NCCC(=O)c2ccco2)cc1Cl	1	21
Cc1ccc(N=C(NOCc2ccccc2)c2nonc2N)cc1	-2	-19
CNCC(O)Cn1c2ccccc2c2ccccc21 (stereo not drawn)	4	13
COc1cc(/C=C2\C(=O)NN(c3ccc(C)c(Cl)c3)C2=O)cc(Br)c1O	12	9
COc1ccc(NS(=O)(=O)c2ccc(NS(C)(=O)=O)cc2)cc1	55*	2
Cc1ccc(O)c(NC(=O)c2nn3c(c2Cl)NC(c2cccs2)CC3C(F)(F)F)c1 (stereo not drawn)	2	55*
SMILES	Pf apPOL inh	mHTT-CaM PPI inh
O=C(CCc1cc2ccccc2[nH]c1=O)N1CCCCC1	-3	-7
N#CC(c1ccccc1O)N1N=C(c2ccccc2)CC1c1ccccc1 (stereo not drawn)	-6	92*
O=C1OC(c2ccc(I)cc2)=N/C1=C\c1ccco1	-6	5
COc1cc2c(cc1OC)/C(=C/c1cc(OC)c(OC)c(OC)c1)C(=O)N2	/	50
COc1ccc(N2CC(c3nnc(NC(=O)c4ccc(C(C)(C)C)cc4)o3)CC2=O)cc1 (stereo not drawn)	-3	8
Cc1nc(S(=O)(=O)NC2CCS(=O)(=O)C2)cn1C (stereo not drawn)	-8	/
Cc1cccc2oc(-c3cc(N=Cc4cccc([N+](=O)[O-])c4)ccc3O)nc12	-2	2
O=C1CCC(=O)N1Cc1ccc(CN2C(=O)CCC2=O)cc1	0	-3
CC(=O)N1CCN(c2nc3c(s2)CC(C(=O)NCC2CCCCC2)CC3)CC1 (stereo not drawn)	-1	13
CCN1CCN(C/C=C/c2ccc(N(C)C)cc2)CC1	-2	32
Cc1ccnc(NC(c2ccc(N(C)C)cc2)c2ccc3cccnc3c2O)c1 (stereo not drawn)	-20	100*
CCCC(=O)NC(c1ccccc1Cl)c1ccc2cccnc2c1O (stereo not drawn)	0	100*
Oc1ccc2ccccc2c1Sc1c(O)ccc2ccccc12	/	59*
CCOc1ccc(CN2CCc3nc(Nc4cccc(OC)c4)ncc3C2)cc1	-12	20
Cc1noc(C)c1CCC(=O)N1CC(c2nc3ccccc3[nH]2)C1	-7	-13
Cc1cc([N+](=O)[O-])ccc1NCc1ccc2c(c1)OCO2	-9	4
Cc1nc(-c2cn(C(C)C)c3ncccc23)sc1C(=O)Nc1ccc(F)cc1	-8	100*
Cc1c(-c2ccnn2S(C)(=O)=O)sc2ccc(Cl)cc12	-8	/
CC(=O)N1CCC2(CC1)N=C(c1ccccc1O)CC(c1ccc(Cl)cc1)N2 (stereo not drawn)	-7	28
CN1CCN(CC(O)COc2ccc(C34CC5CC(CC(C5)C3)C4)cc2)CC1 (stereo not drawn)	6	96*
COc1cccc(CNC(=O)c2cc(-c3cccnc3)nc3ccccc23)c1	-21	39
Cc1ccc(CN2C(=O)NC3(CCN(C(=O)c4nn(C)c5ccccc45)CC3)C2=O)cc1	-7	17

Source: PubChem BioAssay (University of Kansas High Throughput Screening Laboratory)
